ALR inh: human ALR oxidase inhibition via reduced H2O2; P55789; purified ALR, DTT oxidation, H2O2 HRP-luminol luminescence; inhibition, % (concentration not given with the values); 290,000 tested, 3.8% active;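 active = mean replicate inhibition above about 79%, with every replicate also reaching it, limit read from the data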
Target sequence (P55789 whole entry, looked up): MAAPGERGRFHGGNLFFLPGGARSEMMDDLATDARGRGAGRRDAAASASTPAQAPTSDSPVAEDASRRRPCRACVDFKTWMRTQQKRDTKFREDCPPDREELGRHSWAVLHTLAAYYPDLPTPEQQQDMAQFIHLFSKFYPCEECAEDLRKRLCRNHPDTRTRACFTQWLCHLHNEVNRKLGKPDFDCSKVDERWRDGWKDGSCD
Env fusion inh: HIV envelope-mediated fusion inhibition; HeLa-JRFL Env/CEM21 cell fusion, luciferase; inhibition, % at 12.3 µM; 360,000 tested, 1.1% active;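 active = mean replicate inhibition score of at least 50 and every replicate individually at or above 50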;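 note: 0% = plate neutral controls and 100% = maraviroc near 300 nM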
CFTR F508del cor: correctors of CFTR F508del function in bronchial epithelial cells; activity (quench increase), % at 7.58 µM; 350,000 tested, 0.36% active; CFBE cells, YFP halide quenching; stimulated with forskolin plus potentiator P3; % fluorescence drop versus neutral controls;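 active = mean added fluorescence quench of at least 8% versus neutral control, with both replicates also reaching 8%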;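 note: cells transiently co-express mutant CFTR-F508del with the halide-sensitive YFP; corrector assay measuring rescue of mutant channel to the surface after 24 h compound exposure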
PglD inh: blocks C. jejuni PglD acetyltransferase activity; purified PglD enzyme, DTNB colorimetric CoA detection; inhibition, % at 12.5 µM; 360,000 tested, 0.098% active; AID 602405; in the data active = inhibition above about 16%, passing the limit was not always enough
CASP6 VEID inh: inhibitors of human caspase-6; P55212; purified caspase-6, Z-VEID-R110 cleavage fluorescence; inhibition, % at 12.5 µM; 350,000 tested, 0.53% active; AID 686996;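 active = mean inhibition across replicates at least about 35%, with every replicate also reaching that limit, limit read from the data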;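 note: 0% = median of neutral control wells and 100% = no fluorescence left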
Target sequence (P55212 24-179 limits assumed): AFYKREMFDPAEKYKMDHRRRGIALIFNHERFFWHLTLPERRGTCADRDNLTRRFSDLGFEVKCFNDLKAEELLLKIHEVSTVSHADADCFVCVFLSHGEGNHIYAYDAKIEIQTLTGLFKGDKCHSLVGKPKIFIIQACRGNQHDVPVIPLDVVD
Target sequence (P55212 194-293 limits assumed): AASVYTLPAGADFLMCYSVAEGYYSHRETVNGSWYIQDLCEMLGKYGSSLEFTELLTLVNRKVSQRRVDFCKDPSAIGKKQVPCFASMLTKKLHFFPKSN
NSD2 inh: blocks human histone methyltransferase NSD2 | O96028 | inhibition, % at 12.5 µM | AID 743445 | NSD2 peptide methylation, AlphaScreen, 120 min | 310,000 tested, 0.54% active; in the data active = inhibition above about 50%
* marks the source's active call; other numbers are inactive results; ? = inconclusive; nt = not tested or not shown; [ ] = dose if it differs, or a comment. Compounds with a hit are over-represented: about 4.1% of the library has one in this group of screens.

SMILES	ALR inh	Env fusion inh	CFTR F508del cor	PglD inh	CASP6 VEID inh	NSD2 inh
CN(C)C(=O)c1cccc(-c2ccc([C@H]3[C@@H](C#N)N(C(=O)C4CCCC4)[C@H]3CO)cc2)c1	nt	nt	0	nt	1	nt
CC(C)C#Cc1cnc2c(c1)C(=O)N([C@@H](C)CO)C[C@H](C)[C@@H](CN(C)C(=O)C1CCC1)O2	nt	-27[16.7 µM]	0	0	-2	nt
Nc1nc(-c2c[nH]c3ccccc23)cs1	87*	-101	nt	-8	nt	10
Nc1nc(-c2cc(O)ccc2[N+](=O)[O-])cc(-c2ccccc2)c1[N+](=O)[O-]	-8	-292	-10	-3	47*	-1
COc1ccc2c3c([nH]c2c1)[C@@H](CO)N(CC1CC1)CC31CN(C(=O)c2cccc(F)c2)C1	nt	nt	0	nt	nt	nt
O=C(Nc1ccc(N2CCOCC2)cc1N1CCOCC1)c1cccs1	78*	-11	nt	2	nt	3
COc1ccccc1CNc1ccc(N2CCOCC2)c(C(=O)O)c1	99*	0	nt	-1	nt	1
CN(C)c1ccc(/C=N/NS(=O)(=O)c2ccc(Br)cc2)cc1	90*	-50	-3	3	1	6
C[C@@H]1CCCCO[C@@H](CN(C)C(=O)Nc2ccc(F)cc2)[C@@H](C)CN([C@@H](C)CO)C(=O)c2cc(NC(=O)Nc3ccc(C(F)(F)F)cc3)ccc2O1	nt	6[16.7 µM]	6	nt	-2	nt
CS(=O)(=O)N1[C@@H]2c3ccc(-c4ccc(F)cc4)c(=O)n3C[C@@H]2[C@@H](CO)[C@@H]1C(=O)O	nt	-4[16.7 µM]	nt	-3	-4	nt
Fc1ccc(NC(=S)NNc2ncc(C(F)(F)F)cc2Cl)c(F)c1	5	70*	1	nt	2	nt
COc1ccc(NC(=O)CSc2nc(-c3ccco3)nc3cc(=O)[nH]n23)cc1Cl	99*	1	1	1	10	7
CCN1CCN(C(=O)CS(=O)Cc2nc(-c3cccc(C)c3)oc2C)CC1 (configuration not stated)	99*	-5	-2	nt	3	1
C[C@H](CO)N1C[C@H](C)[C@H](CN(C)S(=O)(=O)c2ccc(F)cc2)Oc2cc(Br)ccc2S1(=O)=O	nt	77*[16.7 µM]	nt	-3	0	nt
CCC(=O)Nc1ccc2c(c1)C(=O)N(C)[C@H]1CC[C@H](CC(=O)NCCN3CCCCC3)O[C@@H]1CO2	nt	-22[16.7 µM]	3	-3	-4	nt
CC(C)C(=O)N(c1ccc2oc(=O)sc2c1)S(=O)(=O)c1ccccc1	96*	nt	6	9	6	0
O=C(CSc1nnc(CNc2ccc(F)cc2)o1)N1CCN(C(=O)c2ccco2)CC1	1	nt	nt	-4	nt	-5
CCn1ccc(C(=O)NC2C(=O)N3C(C(=O)O)=C(C)CSC23)n1 (configuration not stated)	7	nt	nt	7	nt	nt
COc1ccc2[nH]c3c(c2c1)CCNC3=O	nt	?	-2	1	-1	nt
COc1ccc(NC(=O)CSc2nc(=O)n(CCN(C)C)c3c2CCCC3)cc1	-16	-6	-2	nt	-4	nt
Nc1ccc(C(=O)Nc2ccc3c(O)cc(S(=O)(=O)O)cc3c2)cc1	nt	10	-1	-1	84*	8
COc1ccc(CNC(=O)C[C@H]2C=C[C@H](NC(=O)CN(C)C)[C@@H](CO)O2)cc1	nt	-15[16.7 µM]	-2	-1	-1	nt
COCCNC(=O)C1(C)CCCN(C(=O)c2ccc3c(c2)CCO3)C1 (configuration not stated)	nt	59*	4	4	1	2
CN1c2ccc(-c3ccccc3F)cc2[C@H]2[C@H](CCN2C(=O)CN2CCOCC2)[C@@H]1CO	nt	nt	-1	-3	0	nt
CCOc1ccc(CC(=O)N2CCN=C2SCc2ccc([N+](=O)[O-])cc2)cc1	99*	6	1	nt	-1	-3
SMILES	ALR inh	Env fusion inh	CFTR F508del cor	PglD inh	CASP6 VEID inh	NSD2 inh
COc1ccc(C(=O)c2cc([N+](=O)[O-])ccc2N2CCOCC2)cc1	nt	-6	11*	nt	-3	34
Cc1onc(-c2ccccc2)c1-c1n[nH]c(=S)n1-c1ccc(C(=O)O)cc1	89*	nt	nt	-6	2	-8
Cc1ccc(N2C(=O)c3ccc(C(=O)O)cc3C2=O)cc1C	95*	-61	nt	-4	nt	0
O=C(CSc1nnc(-c2ccc(F)cc2)c2ccccc12)Nc1ccccc1	99*	8	nt	nt	-2	-1
CN1C(=O)NC(c2ccc(O)cc2)C2=C1CN(c1ccc(O)cc1)C2=O (configuration not stated)	99*	-34	3	nt	4	0
Cc1cccn2c(=O)c3cc(C#N)c(=NC(=O)c4ccco4)n(Cc4ccco4)c3nc12	61	5	2	0	67*	9
CCn1ccnc1C(O)c1ccc(N(C)C)cc1 (configuration not stated)	99*	-44	nt	1	nt	24
Oc1cccc(-c2nc3ccccc3s2)c1	4	nt	nt	11	nt	-1
CC(NC(=O)C(c1ccccc1)c1ccccc1)c1ccc(S(N)(=O)=O)cc1 (configuration not stated)	2	13	3	2	nt	1
CCN1CCN(c2ccc(S(=O)(=O)N3CCCCC3)cc2NC(=O)Cc2c(F)cccc2Cl)CC1	-1	-2	0	-6	-2	6
COCC#Cc1ccc2c(c1)O[C@H](CN(C)C(=O)NC(C)C)[C@@H](C)CN([C@H](C)CO)S2(=O)=O	nt	-5[16.7 µM]	-1	2	3	nt
COc1ccc(S(=O)(=O)N(C(=O)C(C)C)c2ccc3oc(=O)sc3c2)cc1	-2	nt	11*	8	18	4
COc1ccc2c3c([nH]c2c1)[C@H](CO)N(C(=O)CC1CC1)CC31CCN(Cc2cccnc2)CC1	nt	nt	0	nt	0	nt
O=C(C1CCCCC1)N1CC(=O)N2[C@@H](CO)[C@H](c3ccc(C#Cc4cccc(F)c4)cc3)[C@@H]2C1	nt	nt	9.6*	nt	2	nt
CCN(CC)C(=O)c1csc(Nc2ccc(C)cc2)n1	87*	-6	nt	1	nt	4
C[C@@H]1CN([C@H](C)CO)S(=O)(=O)c2ccc(C3=CCCC3)cc2O[C@@H]1CN(C)Cc1cncnc1	nt	16[16.7 µM]	1	1	-1	nt
N#C/C(=C\c1ccc2c(c1)OCO2)C(N)=S	1	6	-2	-4	-1	-2
Cc1ccc(S(=O)(=O)Nc2c(NC3CCCCC3)c3ccccc3oc2=O)cc1	29	0	3	2	0	-6
O=S(=O)(c1ccc(-c2csc(-c3cccnc3)n2)cc1)N1CCCC1	97*	-27	nt	-3	nt	2
COc1ccc(/C=C2\C(=N)N3N=C(CC(=O)N4CCOCC4)SC3=NC2=O)cc1	-6	-4	0	-2	-1	5
COc1ccc2cc(C(c3nnnn3C(C)(C)C)N3CCc4ccccc4C3)c(=O)[nH]c2c1 (configuration not stated)	-3	nt	nt	nt	nt	nt
COC(=O)CC1C(=O)NCCN1C(=O)CSc1nnnn1-c1ccc(Cl)cc1 (configuration not stated)	-1	6	2	nt	50*	-4
c1ccc(CN(Cc2ccccc2)C(c2ccnc3ccccc23)c2nnnn2-c2ccc3c(c2)OCCO3)cc1 (configuration not stated)	nt	22	-4	nt	-4	nt

Screening data: PubChem BioAssay, Broad Institute
